About 2,000 (36%) of roughly 5,500 compounds were called active. Not shown: some 18% with an inconclusive outcome. The list shows a part of the results. Values without a mark were called inactive. No stated cut-off is given here; in the data, active means normalized growth mostly below about 0.91 (no sharp cut-off); inconclusive means no clear call, values can overlap the other calls; inactive means mostly above about 0.92.
Experiment: chemical genetic growth profiling, strain panel (AID 1159580);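 further: tested at 20 µM; growth read once vehicle control cultures reached saturation at 30 °C; 1 = growth at the plate median or of vehicle wells; lower values mean less growth of the strain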
Conditions: S. cerevisiae deletion strains, growth OD
[1] = locus YAR019C, strain CDC15, hits give low values
[2] = locus YBL105C, strain PKC1, hits give low values
[3] = locus YBR135W, strain CKS1, hits give low values
[4] = locus YBR136W, strain MEC1, hits give low values
[5] = locus YBR160W, strain CDC28, hits give low values
[6] = locus YDL017W, strain CDC7, hits give low values
[7] = locus YDL028C, strain MPS1, hits give low values
[8] = locus YDL101C, strain DUN1, hits give low values
[9] = locus YDL108W, strain KIN28, hits give low values
[10] = locus YDL132W, strain cdc53, hits give low values
[11] = locus YDL214C, strain PRR2, hits give low values
[12] = locus YDR052C, strain DBF4, hits give low values
[13] = locus YDR054C, strain cdc34, hits give low values
[14] = locus YDR226W, strain ADK1, hits give low values
[15] = locus YDR477W, strain SNF1, hits give low values
[16] = locus YER123W, strain YCK3, hits give low values
[17] = locus YER133W, strain GLC7, hits give low values
[18] = locus YFL009W, strain cdc4, hits give low values
[19] = locus YFL029C, strain CAK1, hits give low values
[20] = locus YFR003C, strain YPI1, hits give low values
[21] = locus YFR019W, strain FAB1, hits give low values
[22] = locus YFR028C, strain CDC14, hits give low values
[23] = locus YGR040W, strain KSS1, hits give low values
[24] = locus YGR052W, strain FMP48, hits give low values
[25] = locus YGR092W, strain DBF2, hits give low values
[26] = locus YHR030C, strain SLT2, hits give low values
[27] = locus YHR079C, strain IRE1, hits give low values
[28] = locus YHR082C, strain KSP1, hits give low values
[29] = locus YHR205W, strain SCH9, hits give low values
[30] = locus YIL147C, strain SLN1, hits give low values
[31] = locus YJL095W, strain BCK1, hits give low values
[32] = locus YJL128C, strain PBS2, hits give low values
[33] = locus YJL157C, strain FAR1, hits give low values
[34] = locus YJR016C, strain ILV3, hits give low values
[35] = locus YJR066W, strain TOR1 (second series), hits give low values
[36] = locus YJR066W, strain TOR1, hits give low values
[37] = locus YKL048C, strain ELM1, hits give low values
[38] = locus YKL067W, strain YNK1, hits give low values
[39] = locus YKL101W, strain HSL1, hits give low values
[40] = locus YKL193C, strain SDS22, hits give low values
[41] = locus YKL203C, strain TOR2, hits give low values
[42] = locus YLR113W, strain HOG1, hits give low values
[43] = locus YLR133W, strain CKI1, hits give low values
[44] = locus YLR403W, strain SFP1, hits give low values
[45] = locus YML070W, strain DAK1, hits give low values
[46] = locus YMR001C, strain CDC5, hits give low values
[47] = locus YMR205C, strain PFK2 (second series), hits give low values
[48] = locus YMR277W, strain FCP1, hits give low values
[49] = locus YNL006W, strain LST8, hits give low values
[50] = locus YNL020C, strain ARK1, hits give low values
[51] = locus YNL161W, strain CBK1, hits give low values
[52] = locus YNL183C, strain NPR1, hits give low values
[53] = locus YNL207W, strain RIO2, hits give low values
[54] = locus YNL222W, strain SSU72, hits give low values
[55] = locus YNL307C, strain MCK1 (second series), hits give low values
[56] = locus YOL078W, strain AVO1, hits give low values
[57] = locus YOL136C, strain PFK27, hits give low values
[58] = locus YOR061W, strain CKA2, hits give low values
[59] = locus YOR119C, strain RIO1, hits give low values
[60] = locus YOR231W, strain MKK1, hits give low values
[61] = locus YOR329C, strain SCD5, hits give low values
[62] = locus YPL031C, strain PHO85, hits give low values
[63] = locus YPL153C, strain RAD53, hits give low values
[64] = locus YPL204W, strain HRR25, hits give low values
[65] = locus YPL209C, strain IPL1, hits give low values
[66] = locus YPL256C, strain CLN2, hits give low values
[67] = locus YPR025C, strain CCL1, hits give low values
[68] = locus YPR106W, strain ISR1, hits give low values
[69] = locus YPR111W, strain DBF20, hits give low values
[70] = strain NNK1, hits give low values
[71] = strain TSCII, hits give low values

`Cc1nc(C(F)(F)F)c(C(=O)O/N=C(/N)c2ccc(Cl)cc2)s1` showed a normalized growth [1] of 0.98, a normalized growth [2] of 0.975 and a normalized growth [3] of 0.98. For the same compound, the normalized growth [4] was 0.968, the normalized growth [5] was 0.983 and the normalized growth [6] was 0.988. It also gave a normalized growth [7] of 0.974, a normalized growth [8] of 0.994 and a normalized growth [9] of 0.98. For the same compound, the normalized growth [10] was 0.997, the normalized growth [11] was 0.967 and the normalized growth [12] was 0.988. It also gave a normalized growth [13] of 1, a normalized growth [14] of 0.991 and a normalized growth [15] of 0.942. It also gave a normalized growth [16] of 0.92, a normalized growth [17] of 0.942 and a normalized growth [18] of 0.974. It also gave a normalized growth [19] of 0.983, a normalized growth [20] of 0.982 and a normalized growth [21] of 0.938. The normalized growth [22] was 0.98, the normalized growth [23] was 0.941 and the normalized growth [24] was 0.952. It also gave a normalized growth [25] of 0.933, a normalized growth [26] of 0.999 and a normalized growth [27] of 0.83. The normalized growth [28] was 1.14, the normalized growth [29] was 0.921 and the normalized growth [30] was 0.978. For the same compound, the normalized growth [31] was 0.818, the normalized growth [32] was 0.978 and the normalized growth [33] was 0.952. The normalized growth [34] was 0.984, the normalized growth [35] was 0.926 and the normalized growth [36] was 1.06. It also gave a normalized growth [37] of 1, a normalized growth [38] of 0.974 and a normalized growth [39] of 0.983. For the same compound, the normalized growth [40] was 0.954, the normalized growth [41] was 1.03 and the normalized growth [42] was 0.79 (active). It also gave a normalized growth [43] of 0.948, a normalized growth [44] of 0.905 and a normalized growth [45] of 0.939. The normalized growth [46] was 0.973, the normalized growth [47] was 0.941 and the normalized growth [48] was 0.974. For the same compound, the normalized growth [49] was 0.985, the normalized growth [50] was 0.945 and the normalized growth [51] was 0.984. For the same compound, the normalized growth [52] was 0.876, the normalized growth [53] was 0.972 and the normalized growth [54] was 0.977. For the same compound, the normalized growth [55] was 0.963, the normalized growth [56] was 0.97 and the normalized growth [57] was 0.946. For the same compound, the normalized growth [58] was 0.948, the normalized growth [59] was 0.983 and the normalized growth [60] was 0.831. The normalized growth [61] was 0.974, the normalized growth [62] was 0.947 and the normalized growth [63] was 0.937. For the same compound, the normalized growth [64] was 0.921, the normalized growth [65] was 0.982 and the normalized growth [66] was 0.795 (active). It also gave a normalized growth [67] of 0.993, a normalized growth [68] of 0.987 and a normalized growth [69] of 0.976. The normalized growth [70] was 0.995 and the normalized growth [71] was 0.974.

Work on `CCC1CCC(C)N(C(=S)Nc2ccc(Br)cc2C)C1` (configuration not stated) yielded a normalized growth [1] of 0.965, a normalized growth [2] of 0.976 and a normalized growth [3] of 0.955. For the same compound, the normalized growth [4] was 0.971, the normalized growth [5] was 0.953 and the normalized growth [6] was 0.966. For the same compound, the normalized growth [7] was 0.961, the normalized growth [8] was 0.958 and the normalized growth [9] was 0.96. It also gave a normalized growth [10] of 0.956, a normalized growth [11] of 0.987 and a normalized growth [12] of 0.969. For the same compound, the normalized growth [13] was 0.953, the normalized growth [14] was 0.963 and the normalized growth [15] was 0.955. The normalized growth [16] was 0.936, the normalized growth [17] was 0.961 and the normalized growth [18] was 0.956. For the same compound, the normalized growth [19] was 0.963, the normalized growth [20] was 0.978 and the normalized growth [21] was 0.995. For the same compound, the normalized growth [22] was 0.967, the normalized growth [23] was 0.963 and the normalized growth [24] was 1.11. The normalized growth [25] was 0.964, the normalized growth [26] was 0.84 (active) and the normalized growth [27] was 0.979. It also gave a normalized growth [28] of 1.05, a normalized growth [29] of 0.993 and a normalized growth [30] of 0.968. It also gave a normalized growth [31] of 0.913, a normalized growth [32] of 0.927 and a normalized growth [33] of 0.986. It also gave a normalized growth [34] of 0.964, a normalized growth [35] of 1.01 and a normalized growth [36] of 0.987. The normalized growth [37] was 0.956, the normalized growth [38] was 1 and the normalized growth [39] was 0.95. It also gave a normalized growth [40] of 0.951, a normalized growth [41] of 1.05 and a normalized growth [42] of 0.924. For the same compound, the normalized growth [43] was 0.98, the normalized growth [44] was 0.992 and the normalized growth [45] was 0.958. The normalized growth [46] was 0.961, the normalized growth [47] was 0.973 and the normalized growth [48] was 0.962. It also gave a normalized growth [49] of 0.966, a normalized growth [50] of 0.974 and a normalized growth [51] of 0.948. For the same compound, the normalized growth [52] was 0.967, the normalized growth [53] was 0.957 and the normalized growth [54] was 0.963. It also gave a normalized growth [55] of 0.948, a normalized growth [56] of 0.959 and a normalized growth [57] of 0.964. For the same compound, the normalized growth [58] was 0.948, the normalized growth [59] was 1.08 and the normalized growth [60] was 0.957. For the same compound, the normalized growth [61] was 0.968, the normalized growth [62] was 0.968 and the normalized growth [63] was 0.955. For the same compound, the normalized growth [64] was 0.969, the normalized growth [65] was 0.967 and the normalized growth [66] was 0.906. The normalized growth [67] was 0.959, the normalized growth [68] was 0.978 and the normalized growth [69] was 0.979. The normalized growth [70] was 0.962 and the normalized growth [71] was 0.95.
